Measured values reported in PubChem BioAssay AID1159580 (chemical genetic matrix, 2015).
Several values for one entry are separate records, joined by “and”; a condition that tells them apart may be missing. Identical values can stand only once. In all, about 5,500 compounds went through this assay and about 2,000 (36%) were called active. Another 18% or so got no clear call; they are omitted. Rule as the data show it: active = normalized growth mostly below about 0.91 (no sharp cut-off); inconclusive = no clear call, values can overlap the other calls; inactive = mostly above about 0.92. Some of the results follow. A structure can be active in one record and inactive in another.

Assay: chemical genetic growth profiling, strain panel (AID 1159580);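 also: tested at 20 µM; growth read once vehicle control cultures reached saturation at 30 °C; 1 = growth at the plate median or of vehicle wells; lower values mean less growth of the strain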
Details: S. cerevisiae deletion strains, growth OD

Measured: normalized growth

CN(C)CCCN1c2ccccc2Sc2ccc(C(F)(F)F)cc21
0.976 (inactive) and 0.395 (active): locus YGR229C, strain SMI1, stronger effect = lower value
active: locus YAL021C, strain ccr4, stronger effect = lower value 0.799 | locus YAL026C, strain drs2, stronger effect = lower value 0.329 | locus YDR069C, strain doa4, stronger effect = lower value 0.846 | locus YDR137W, strain rgp1, stronger effect = lower value 1.25 [resistant] | locus YDR195W, strain ref2 1.27 [resistant] | locus YDR392W, strain spt3, stronger effect = lower value 1.22 [resistant] | locus YFR010W, strain ubp6, stronger effect = lower value 0.831
inactive: locus YAL013W, strain DEP1, stronger effect = lower value 0.982 and 0.939 | locus YAL030W, strain snc1, stronger effect = lower value 1.01 | locus YAL040C, strain CLN3, stronger effect = lower value 0.99 | locus YBL061C, strain skt5, stronger effect = lower value 1.02 | locus YBR009C, strain hhf1, stronger effect = lower value 0.961 | locus YBR021W, strain FUR4, stronger effect = lower value 1.04 | locus YBR023C, strain chs3, stronger effect = lower value 0.999 | locus YBR171W, strain sec66, stronger effect = lower value 1.03 | locus YBR229C, strain ROT2, stronger effect = lower value 0.955 | locus YBR231C, strain swc5, stronger effect = lower value 1.04 | locus YBR279W, strain paf1, stronger effect = lower value 1.01 | locus YCL011C, strain gbp2, stronger effect = lower value 1.01 | locus YCL016C, strain dcc1, stronger effect = lower value 1.01 | locus YCL029C, strain bik1, stronger effect = lower value 0.968 | locus YCL061C, strain MRC1 (second series), stronger effect = lower value 0.987 | locus YCL061C, strain MRC1, stronger effect = lower value 1.02 | locus YCL069W, strain vba3, stronger effect = lower value 1.01 | locus YCR088W, strain abp1, stronger effect = lower value 1.02 | locus YDL005C, strain med2, stronger effect = lower value 1.06 | locus YDL035C, strain GPR1, stronger effect = lower value 0.983 | locus YDL040C, strain nat1, stronger effect = lower value 1.01 | locus YDL074C, strain BRE1, stronger effect = lower value 1.01 | locus YDL101C, strain DUN1, stronger effect = lower value 0.981 | locus YDL134C, strain PPH21, stronger effect = lower value 0.99 | locus YDL185W, strain tfp1, stronger effect = lower value 0.963 | locus YDL192W, strain arf1, stronger effect = lower value 0.963 | locus YDR001C, strain nth1, stronger effect = lower value 1.02 | locus YDR101C, strain arx1, stronger effect = lower value 0.994 | locus YDR150W, strain NUM1, stronger effect = lower value 0.978 and 0.989 | locus YDR159W, strain sac3, stronger effect = lower value 1.07 | locus YDR162C, strain NBP2, stronger effect = lower value 0.971 | locus YDR297W, strain sur2, stronger effect = lower value 1.02 | locus YDR318W, strain mcm21, stronger effect = lower value 1 | locus YDR334W, strain swr1, stronger effect = lower value 1.02 | locus YDR335W, strain msn5, stronger effect = lower value 1.02 | locus YDR363W, strain ESC2, stronger effect = lower value 0.896 | locus YDR388W, stronger effect = lower value 0.986 | locus YDR502C, strain sam2, stronger effect = lower value 0.992 | locus YEL003W, strain gim4, stronger effect = lower value 1 | locus YEL037C, strain rad23, stronger effect = lower value 1.01 | locus YEL061C, strain CIN8 (second series), stronger effect = lower value 1.01 | locus YEL061C, strain CIN8, stronger effect = lower value 0.989 | locus YER002W, strain NOP16, stronger effect = lower value 1.04 | locus YER015W, strain faa2, stronger effect = lower value 1.01 | locus YER016W, strain bim1, stronger effect = lower value 1.02 | locus YER110C, stronger effect = lower value 0.961 | locus YER111C, strain swi4, stronger effect = lower value 1.01 | locus YER155C, strain BEM2 (second series), stronger effect = lower value 1.06 | locus YER155C, strain BEM2, stronger effect = lower value 1 | locus YER167W, strain BCK2, stronger effect = lower value 0.997 | locus YGL078C, strain dbp3, stronger effect = lower value 0.985 | locus YGL086W, strain mad1, stronger effect = lower value 0.998 | locus YGL167C, strain pmr1, stronger effect = lower value 1.02 | locus YGL173C, strain kem1, stronger effect = lower value 0.996 | locus YGL227W, strain vid30, stronger effect = lower value 1.03 | locus YGL240W, strain doc1, stronger effect = lower value 1.05 | locus YGL248W, strain PDE1, stronger effect = lower value 0.983 | locus YGL253W, strain hxk2, stronger effect = lower value 1 | locus YGR078C, strain PAC10, stronger effect = lower value 1.01 | locus YGR135W, strain pre9, stronger effect = lower value 0.982 | locus YGR252W, strain gcn5, stronger effect = lower value 0.989 | locus YHR013C, strain ard1, stronger effect = lower value 0.939 | locus YHR027C, strain rpn1, stronger effect = lower value 1.01 | locus YHR030C, strain SLT2, stronger effect = lower value 0.991 and 1 | locus YHR079C, strain IRE1 (second series), stronger effect = lower value 0.975 | locus YHR079C, strain IRE1, stronger effect = lower value 0.991 | locus YHR094C, strain hxt1, stronger effect = lower value 0.981 | locus YHR129C, strain ARP1, stronger effect = lower value 1 | locus YHR142W, strain chs7, stronger effect = lower value 0.958 | locus YHR200W, strain rpn10, stronger effect = lower value 0.988 | locus YIL066C, strain RNR3, stronger effect = lower value 0.973 | locus YIL073C, strain SPO22, stronger effect = lower value 0.942 | locus YIL125W, strain kgd1, stronger effect = lower value 0.974 | locus YIR030C, strain dcg1, stronger effect = lower value 0.974 | locus YJL092W, strain hpr5, stronger effect = lower value 1.01 | locus YJL095W, strain BCK1 (second series), stronger effect = lower value 0.968 | locus YJL095W, strain BCK1, stronger effect = lower value 1.02 and 0.998 | locus YJL115W, strain asf1, stronger effect = lower value 1.03 | locus YJL129C, strain trk1, stronger effect = lower value 1.03 | locus YJL134W, strain LCB3, stronger effect = lower value 0.987 | locus YJL154C, strain vps35, stronger effect = lower value 1.01 | locus YJL164C, strain tpk1, stronger effect = lower value 0.921 | locus YJL166W, strain qcr8, stronger effect = lower value 0.951 | locus YJL168C, strain set2, stronger effect = lower value 0.978 | locus YJL187C, strain SWE1 (second series), stronger effect = lower value 0.992 | locus YJL187C, strain SWE1, stronger effect = lower value 1.01 | locus YJR043C, strain POL32, stronger effect = lower value 1
